The record followed here is the supplement of paper PMC13380429.

In assay [1] the test system is Vero E6 infected with SARS-CoV-2. In words: morphology score (similarity to uninfected cells); higher = more like uninfected cells. The note with it: 24 h.
The test system is the same in assay [2]. Description: SARS-CoV-2 infection rate relative to infected DMSO; higher = more infection, active = 60 or less. The settings on record: 24 h.

In assay [1], `CC(C)c1noc(N2CCC(COc3ccc(-c4ccc(S(C)(=O)=O)cc4)nc3)CC2)n1` (10 µM) gave a morphology score of -0.0966. The SARS-CoV-2 infection rate in assay [2] was 116% (inactive).

Turning to `CC(C(=O)O)c1cccc(Oc2ccccc2)c1` (stereo not drawn) [fenoprofen] (10 µM), in assay [1], the morphology score turned out to be 0.0202. Further, the SARS-CoV-2 infection rate in assay [2] was 108% (inactive).

As to `CCN(CCO)CCCOc1ccc2c(Nc3cc(CC(=O)Nc4cccc(F)c4)[nH]n3)ncnc2c1` [barasertib-HQPA] (10 µM), in assay [1], the morphology score came out at 0.0875. Moreover, the SARS-CoV-2 infection rate in assay [2] is 112% (inactive).

In assay [1], `CC1(C)CCC(C)(C)c2cc(C(=O)Nc3ccc(C(=O)O)cc3)ccc21` (10 µM) gave a morphology score of -0.326. Moreover, the SARS-CoV-2 infection rate in assay [2] was 112% (inactive).

Turning to `NCCCC[C@@H]1NC(=O)[C@@H](Cc2c[nH]c3ccccc23)NC(=O)[C@H](c2ccccc2)NC(=O)[C@@H]2C[C@@H](OC(=O)NCCN)CN2C(=O)[C@H](Cc2ccccc2)NC(=O)[C@H](Cc2ccc(OCc3ccccc3)cc2)NC1=O` [pasireotide] (10 µM), the morphology score in assay [1] was -0.0469. Besides, the SARS-CoV-2 infection rate in assay [2] is 104% (inactive).

As to `COc1ccccc1OCC(O)CNC(C)C` (stereo not drawn) [moprolol] (10 µM), the morphology score in assay [1] turned out to be 0.0947. Besides, the SARS-CoV-2 infection rate in assay [2] was 100% (inactive).

`Cc1ccc2c(c1)C(=O)[C@]1(O)CCN(c3ccccc3)C1=N2` (racemic) [blebbistatin-(+/-)] (10 µM) showed a morphology score in assay [1] of 0.464. Further, in assay [2], the SARS-CoV-2 infection rate was 90.8% (inactive).

Take `CCOc1ccc(Cc2cc([C@@H]3O[C@H](SC)[C@@H](O)[C@H](O)[C@H]3O)ccc2Cl)cc1` [sotagliflozin] (10 µM): in assay [1], the morphology score was -0.0387. For the same compound, the SARS-CoV-2 infection rate in assay [2] was 114% (inactive).

Consider `CN(C)[C@@H]1CCc2[nH]c3ccc(NC(=O)c4ccc(F)cc4)cc3c2C1` (10 µM), for which, in assay [1], the morphology score was found to be 0.438. In addition, the SARS-CoV-2 infection rate in assay [2] was 70.5% (inactive).

In assay [1], `O=c1c(-c2ccccc2)c1-c1ccccc1` [diphencyprone] (10 µM) displayed a morphology score of -0.0547. Also, the SARS-CoV-2 infection rate in assay [2] is 100% (inactive).

In assay [1], `CNC(=O)c1cc(Oc2ccc(NC(=O)Nc3ccc(Cl)c(C(F)(F)F)c3)c(F)c2)ccn1` [regorafenib] (0.833333 µM) yielded a morphology score of 0.0372. Besides, in assay [2], the SARS-CoV-2 infection rate is 110% (inactive).

As for `CNC(=N)NC(=O)Nc1c(C)cccc1C` [lidamidine] (10 µM), the morphology score in assay [1] is -0.327. Moreover, in assay [2], the SARS-CoV-2 infection rate was 118% (inactive).

`C[C@]12COC(=O)C[C@@H]1CC[C@@H]1[C@@H]2CC[C@@]2(C)[C@H]1CC[C@]2(C)O` [Oxandrolone] (10 µM): the morphology score in assay [1] stood at 0.0356. For the same compound, the SARS-CoV-2 infection rate in assay [2] is 112% (inactive).

Compound `CC(C)c1cnn2c(NCc3ccccc3)cc(NCCCCCCN)nc12` (10 µM) registered a morphology score in assay [1] of 0.714. For the same compound, the SARS-CoV-2 infection rate in assay [2] was 41% (active).

Regarding `CC(C)(C)NCC(O)COc1cc(Cl)ccc1Cl` (stereo not drawn) [cloranolol] (10 µM), the morphology score in assay [1] was -0.0735. Besides, the SARS-CoV-2 infection rate in assay [2] was 100% (inactive).

`CN1C(=O)CC(c2ccccc2)C1=O` (stereo not drawn) [phensuximide] (10 µM) showed a morphology score in assay [1] of 0.0814. Also, in assay [2], the SARS-CoV-2 infection rate was 112% (inactive).

`CC(C)(C)c1ccc(C(O)CCCN2CCC(C(O)(c3ccccc3)c3ccccc3)CC2)cc1` (stereo not drawn) [terfenadine] (10 µM) returned a morphology score in assay [1] of 0.133. Also, the SARS-CoV-2 infection rate in assay [2] is 96% (inactive).

For `NS(=O)(=O)c1cc(C(=O)O)c(NCc2ccco2)cc1Cl` [furosemide] (10 µM), in assay [1], the morphology score was found to be 0.0455. In addition, the SARS-CoV-2 infection rate in assay [2] was 98% (inactive).

Turning to `Cc1nc(N)sc1CCN` [amthamine] (10 µM), the morphology score in assay [1] turned out to be 0.148. Moreover, the SARS-CoV-2 infection rate in assay [2] was 92.5% (inactive).

In assay [1], `N=C(N)NS(=O)(=O)c1ccc(N)cc1` [sulfaguanidine] (10 µM) returned a morphology score of 0.00117. Moreover, in assay [2], the SARS-CoV-2 infection rate is 108% (inactive).

In assay [1], `CC(N)Cc1ccc(O)cc1` (stereo not drawn) [hydroxyamphetamine] (10 µM) registered a morphology score of -0.0633. Further, the SARS-CoV-2 infection rate in assay [2] was 104% (inactive).

In assay [1], `COc1ccccc1N1CCN(CCCNc2cc(=O)n(C)c(=O)n2C)CC1` [urapidil] (10 µM) displayed a morphology score of 0.088. Further, in assay [2], the SARS-CoV-2 infection rate was 101% (inactive).

In turn, `Nc1nc(OCc2cc(Br)cs2)c2[nH]cnc2n1` [lomeguatrib] (10 µM) registered a morphology score in assay [1] of 0.19. Also, the SARS-CoV-2 infection rate in assay [2] was 104% (inactive).

In the case of `COc1ccc(S(=O)(=O)N2CCCN(S(=O)(=O)c3ccc(OC)c(OC)c3)CC2)cc1OC` (10 µM), in assay [1], the morphology score stood at 0.209. Further, the SARS-CoV-2 infection rate in assay [2] was 106% (inactive).

In turn, `CCOC(=O)NNc1ccc(N(CC)CC(C)O)nn1` (stereo not drawn) [cadralazine] (10 µM) came in with a morphology score in assay [1] of 0.0865. For the same compound, the SARS-CoV-2 infection rate in assay [2] is 108% (inactive).

For the compound `c1ccc(Cn2c(N3CCNCC3)nc3ccccc32)cc1` [lerisetron] (10 µM), the morphology score in assay [1] amounted to 0.0474. Further, the SARS-CoV-2 infection rate in assay [2] was 100% (inactive).

Turning to `COc1cc2c(=O)c(-c3ccc(O)cc3)coc2cc1O` [glycitein] (10 µM), the morphology score in assay [1] was found to be 0.00478. In addition, in assay [2], the SARS-CoV-2 infection rate is 110% (inactive).

Consider `CC(C)(CO)[C@@H](O)C(=O)NCCC(=O)O` [pantothenic-acid] (10 µM), for which, in assay [1], the morphology score came out at 0.0324. For the same compound, the SARS-CoV-2 infection rate in assay [2] is 110% (inactive).

For the compound `COCCc1ccc(OCC(O)CNC(C)C)cc1` (stereo not drawn) [metoprolol] (10 µM), the morphology score in assay [1] came out at 0.0844. In addition, the SARS-CoV-2 infection rate in assay [2] is 101% (inactive).
